LANA-H2A inh: blocks KSHV LANA binding to histone H2A/H2B | Q9QR71 | cell-free LANA-H2A/H2B peptide, fluorescence polarization | inhibition, % (no concentration beside the values) | actives 0.6% (n = 320,000) | AID 2629; in the data active = inhibition mostly above about 10%, no sharp cut-off; inactive = mostly below about 6.7%
ABHD5 PLIN5 PPI: ABHD5-PLIN5 protein interaction inhibition; Q00G26+Q8WTS1; Split G. princeps luciferase complementation, luminescence, 4 h; inhibition, % at 4 µM; actives 0.78% (n = 360,000); AID 602281;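 active = inhibition above the mean inhibition across every tested compound plus 3 SD, cut at about 22% in these data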
PRMT1 FP inh: PRMT1 (human) inhibition, primary screen; Q99873; recombinant PRMT1, activity-based probe fluorescence polarization; inhibition, % at 2.79 µM; actives 1.3% (n = 370,000); AID 652257;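 active = inhibition above about 21% made by adding two undisclosed values, limit read from the data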
Rtt109 Vps75: inhibitors of Candida albicans Rtt109/Vps75 histone acetyltransferase | inhibition, % at 34.9 µM | purified Rtt109/Vps75, ThioGlo CoA-SH fluorescence, 4 h | actives 0.16% (n = 330,000) | AID 540336 | Q5AAJ8;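 active = inhibition of at least 50% in every replicate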
Target sequence (Q5AAJ8 whole entry, looked up): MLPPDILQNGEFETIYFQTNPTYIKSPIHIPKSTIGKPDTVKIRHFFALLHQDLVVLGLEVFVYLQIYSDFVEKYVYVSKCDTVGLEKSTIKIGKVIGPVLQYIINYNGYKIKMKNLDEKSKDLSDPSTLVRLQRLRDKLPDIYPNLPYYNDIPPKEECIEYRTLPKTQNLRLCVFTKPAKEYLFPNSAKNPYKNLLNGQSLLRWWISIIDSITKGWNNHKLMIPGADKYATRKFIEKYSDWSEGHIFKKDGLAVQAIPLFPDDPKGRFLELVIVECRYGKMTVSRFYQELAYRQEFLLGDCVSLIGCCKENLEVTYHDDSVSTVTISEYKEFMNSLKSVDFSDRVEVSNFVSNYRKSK
rCAG binder: binds r(CAG) RNA repeats; r(CAG) RNA repeat, TO-PRO-1 dye displacement fluorescence; inhibition, % at 3 µM; actives 1.3% (n = 370,000);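 active = inhibition above the plate cutoff, the mean of all test compounds on that plate plus 3 SD, cut at about 35% in these data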;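 also: higher means more dye released from RNA so lower well fluorescence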
ALR H2O2 inh: inhibitors of human sulfhydryl oxidase ALR | purified ALR, DTT oxidation, H2O2 HRP-luminol luminescence | inhibition, % (no concentration beside the values) | actives 3.8% (n = 290,000);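 active = mean replicate inhibition above about 79%, with every replicate also reaching it, limit read from the data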
Target sequence (P55789 whole entry, looked up): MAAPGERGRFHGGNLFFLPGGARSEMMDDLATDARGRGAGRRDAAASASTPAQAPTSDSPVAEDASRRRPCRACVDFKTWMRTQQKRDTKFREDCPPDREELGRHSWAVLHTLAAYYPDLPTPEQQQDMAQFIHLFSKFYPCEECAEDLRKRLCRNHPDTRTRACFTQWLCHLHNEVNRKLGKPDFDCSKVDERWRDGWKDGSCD
Hits are given with their value. A selection: hits, their analogues and other compounds. The true share with any hit is near 5.9%.

Screening CCC[n+]1c(C)sc2c3c(ccc21)CCCC3 returned LANA-H2A inh inactive, ABHD5 PLIN5 PPI inactive, Rtt109 Vps75 inactive and ALR H2O2 inh inactive.
For Cc1c(OC(C)C(=O)O)ccc2c(-c3ccccc3)cc(=O)oc12 (centres undefined) the results were LANA-H2A inh inactive, ABHD5 PLIN5 PPI inactive, PRMT1 FP inh inactive, rCAG binder inactive and ALR H2O2 inh inactive.
Cc1nnc(SCC(=O)c2ccc(S(=O)(=O)N3CCOCC3)cc2)n1-c1ccccc1 was read as LANA-H2A inh inactive, ABHD5 PLIN5 PPI inactive, PRMT1 FP inh 28.4, Rtt109 Vps75 inactive, rCAG binder inactive and ALR H2O2 inh 93.7.
For N#Cc1cc([N+](=O)[O-])ccc1N1CCN(c2ccccc2O)CC1 the results were LANA-H2A inh inactive, ABHD5 PLIN5 PPI inactive, PRMT1 FP inh inactive, Rtt109 Vps75 inactive, rCAG binder inactive and ALR H2O2 inh 98.1.
For COc1ccc(-c2nc(SC(CC(=O)NCCN3CCOCC3)c3cccs3)n[nH]2)cc1 (centres undefined) the results were LANA-H2A inh inactive, ABHD5 PLIN5 PPI inactive, PRMT1 FP inh inactive, Rtt109 Vps75 inactive, rCAG binder inactive and ALR H2O2 inh 97.
Cc1ccc(C(=O)OCC(=O)N2CCC(C)CC2)cc1S(=O)(=O)N1CCOCC1 was read as ABHD5 PLIN5 PPI inactive, PRMT1 FP inh inactive and rCAG binder inactive.
COc1ccc(C2CC(=O)C(c3ccccc3C)=CN2Cc2ccccc2)cc1 (centres undefined) was read as PRMT1 FP inh inactive and rCAG binder inactive.
For CCCN(Cc1ccc(N(CC)CC)cc1)CC1CC1 the results were LANA-H2A inh inactive, ABHD5 PLIN5 PPI inactive, PRMT1 FP inh inactive, Rtt109 Vps75 inactive, rCAG binder inactive and ALR H2O2 inh 98.4.
O=c1cc(O)nc(-c2ccc(Cl)cc2)s1 was read as LANA-H2A inh inactive, ABHD5 PLIN5 PPI inactive, PRMT1 FP inh inactive, Rtt109 Vps75 inactive, rCAG binder inactive and ALR H2O2 inh 93.
`CC(C)Oc1ccc(CNC(=O)c2ccc3c(c2)N(C)CCS3)cc1` gave LANA-H2A inh inactive, ABHD5 PLIN5 PPI inactive, PRMT1 FP inh inactive, Rtt109 Vps75 inactive, rCAG binder inactive and ALR H2O2 inh inactive.
O=C(O)c1c2c(nc3ccccc13)/C(=C/c1ccc(O)cc1)CCC2 was read as LANA-H2A inh inactive, ABHD5 PLIN5 PPI inactive, PRMT1 FP inh inactive, Rtt109 Vps75 inactive, rCAG binder inactive and ALR H2O2 inh 100.
COc1ccc(S(=O)(=O)N2CCCOC2CNC(=O)C(=O)NCCO)cc1 (centres undefined) was read as ABHD5 PLIN5 PPI inactive, PRMT1 FP inh inactive and rCAG binder inactive.
Screening Cc1ccc(C(=O)NCCCNC(=O)c2ccco2)cc1 returned LANA-H2A inh inactive, ABHD5 PLIN5 PPI inactive, PRMT1 FP inh inactive, Rtt109 Vps75 inactive, rCAG binder inactive and ALR H2O2 inh inactive.
Screening CCN(CC)CCCn1c2c(c(SCC(=O)Nc3ccc4c(c3)OCCO4)nc1=O)CCC2 returned LANA-H2A inh inactive, ABHD5 PLIN5 PPI inactive, PRMT1 FP inh inactive, Rtt109 Vps75 inactive, rCAG binder inactive and ALR H2O2 inh 98.
`O=C(Nc1ccon1)c1cc(-c2ccccc2)nc2ccccc12` gave LANA-H2A inh inactive, ABHD5 PLIN5 PPI inactive, PRMT1 FP inh inactive, Rtt109 Vps75 inactive, rCAG binder inactive and ALR H2O2 inh inactive.
C[C@H]1COc2cc(Br)ccc2S(=O)(=O)N1Cc1cn(CCC2OCCO2)nn1 was read as PRMT1 FP inh inactive and rCAG binder inactive.
Cc1cc(C(=O)Nc2sc3c(c2C#N)CCCCC3)cs1 was read as LANA-H2A inh inactive, ABHD5 PLIN5 PPI inactive, Rtt109 Vps75 inactive and ALR H2O2 inh inactive.
Screening Cc1nc2c(C(=O)NCCC3=CCCCC3)c[nH]n2c(=O)c1Cl returned LANA-H2A inh inactive, ABHD5 PLIN5 PPI inactive, PRMT1 FP inh inactive, Rtt109 Vps75 inactive, rCAG binder 71.4 and ALR H2O2 inh inactive.
`Cc1cccc(C)c1NC(=O)CSc1nnc(-c2ccco2)c(-c2ccco2)n1` gave LANA-H2A inh inactive, ABHD5 PLIN5 PPI 22.6, Rtt109 Vps75 inactive and ALR H2O2 inh 99.2.
Screening CCN(CC)C(=O)C1=C(C)N(CCCN2CCCC2=O)C(=O)C(CC(=O)NC2CCCC2)C1 (centres undefined) returned ABHD5 PLIN5 PPI inactive, PRMT1 FP inh inactive and rCAG binder inactive.
Screening COc1ccc(S(=O)(=O)Nc2ccccc2C(=O)NCc2ccco2)cc1Br returned LANA-H2A inh inactive, ABHD5 PLIN5 PPI inactive, PRMT1 FP inh inactive, Rtt109 Vps75 inactive, rCAG binder 43.3 and ALR H2O2 inh inactive.
For COc1ccccc1CCC(=O)OCC(=O)Nc1ccc(C(N)=O)cc1 the results were LANA-H2A inh inactive, ABHD5 PLIN5 PPI inactive, PRMT1 FP inh inactive, Rtt109 Vps75 inactive, rCAG binder inactive and ALR H2O2 inh inactive.
O=C(c1cccc(Cl)c1)C1CCCN(Cc2ccc(N3CCNC3=O)cc2)C1 (centres undefined) was read as LANA-H2A inh inactive, ABHD5 PLIN5 PPI inactive, PRMT1 FP inh inactive, Rtt109 Vps75 inactive, rCAG binder inactive and ALR H2O2 inh 96.
For COc1ccc(CCSc2nnc(C3CCCCC3)n2N)cc1 the results were LANA-H2A inh inactive, ABHD5 PLIN5 PPI inactive, PRMT1 FP inh inactive, Rtt109 Vps75 inactive, rCAG binder inactive and ALR H2O2 inh 96.
For O=C(O)c1cc(-c2ccccc2)nc2nc(N3CCCCC3)sc12 the results were LANA-H2A inh inactive, PRMT1 FP inh inactive, rCAG binder inactive and ALR H2O2 inh 80.
CN(C)c1ccc(NC(=O)/C=C/c2ccccc2Cl)cc1 was read as LANA-H2A inh inactive, ABHD5 PLIN5 PPI inactive, PRMT1 FP inh inactive, Rtt109 Vps75 56, rCAG binder inactive and ALR H2O2 inh inactive.
For CCn1c(C)nc2cc(C(=O)N/N=C/c3ccccc3)ccc21 the results were LANA-H2A inh inactive, ABHD5 PLIN5 PPI inactive, PRMT1 FP inh inactive, Rtt109 Vps75 inactive, rCAG binder inactive and ALR H2O2 inh inactive.
Cc1ccc(C)c(C(=O)COC(=O)c2ccc(C)c(S(=O)(=O)N3CCOCC3)c2)c1 was read as LANA-H2A inh 14, ABHD5 PLIN5 PPI inactive, PRMT1 FP inh inactive, Rtt109 Vps75 inactive, rCAG binder inactive and ALR H2O2 inh inactive.
COc1ccc2cc(C3C(C#N)=C(N)OC(C)=C3C(C)=O)c(Cl)nc2c1 (centres undefined) was read as LANA-H2A inh inactive, ABHD5 PLIN5 PPI inactive, PRMT1 FP inh inactive, Rtt109 Vps75 inactive, rCAG binder inactive and ALR H2O2 inh 96.
O=C1C(Cl)=C(NCC2CCCO2)C(=O)N1c1ccccc1 (centres undefined) was read as LANA-H2A inh inactive, ABHD5 PLIN5 PPI inactive, PRMT1 FP inh inactive, Rtt109 Vps75 inactive, rCAG binder inactive and ALR H2O2 inh inactive.
`O=C(CCCn1c(=S)[nH]c2ccsc2c1=O)Nc1ccc2c(c1)OCO2` gave LANA-H2A inh inactive, ABHD5 PLIN5 PPI inactive, PRMT1 FP inh inactive, Rtt109 Vps75 inactive, rCAG binder inactive and ALR H2O2 inh inactive.
